An excerpt weighted towards active compounds, which were near 2% of everything screened.
Fh CTSL1 inh – counter-screen for PFM18AAP inhibitors: inhibitors of F. hepatica cathepsin L1; inhibition, % at 5.96 µM; 300,000 compounds, 0.49% hits; recombinant F. hepatica cathepsin L1, Z-Leu-Arg-MCA fluorescence;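 active = inhibition above the mean of all tested compounds plus 3 SD, set per screening campaign, cut at about 17% in these data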;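 also: 0% = plate median of test compound wells and 100% = 1 µM Z-Phe-Ala-diazomethylketone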
APOBEC3G inh – inhibitors of human APOBEC3G DNA deaminase; Q9HC16; recombinant A3G, ssDNA deamination FAM/TAMRA fluorescence; inhibition, % at 20 µM; 330,000 compounds, 0.28% hits; AID 493012;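 active = inhibition of at least 40% at 20 µM, with no more than 30% in the related APOBEC3A deaminase screen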;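 also: plate controls were DMSO wells with A3G for no effect and wells lacking A3G enzyme for full effect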
NALP1 yeast inh – blocks the NALP1 inflammasome reconstituted in yeast; S. cerevisiae NALP1/ASC/caspase-1 growth, X-gal OD620, 72 h; inhibition, % at 10 µM; 280,000 compounds, 0.61% hits; AID 2071; in the data active = inhibition mostly above about 24%, no sharp cut-off; inactive = mostly below about 32%
HGIII-sPLA2 inh – Blocks human group III sPLA2 activity. Q9NZ20. 370,000 compounds, 0.56% hits. QFRET BODIPY PC-A2 liposome hydrolysis, fluorescence. inhibition, % at 12.2 µM;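 active = inhibition above mean plus 3 SD of compounds lying within the high and low control bounds, cut at about 19% in these data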;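 also: 0% = median of test compound wells and 100% = no enzyme DMSO wells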
Target sequence (Q9NZ20 whole entry, looked up): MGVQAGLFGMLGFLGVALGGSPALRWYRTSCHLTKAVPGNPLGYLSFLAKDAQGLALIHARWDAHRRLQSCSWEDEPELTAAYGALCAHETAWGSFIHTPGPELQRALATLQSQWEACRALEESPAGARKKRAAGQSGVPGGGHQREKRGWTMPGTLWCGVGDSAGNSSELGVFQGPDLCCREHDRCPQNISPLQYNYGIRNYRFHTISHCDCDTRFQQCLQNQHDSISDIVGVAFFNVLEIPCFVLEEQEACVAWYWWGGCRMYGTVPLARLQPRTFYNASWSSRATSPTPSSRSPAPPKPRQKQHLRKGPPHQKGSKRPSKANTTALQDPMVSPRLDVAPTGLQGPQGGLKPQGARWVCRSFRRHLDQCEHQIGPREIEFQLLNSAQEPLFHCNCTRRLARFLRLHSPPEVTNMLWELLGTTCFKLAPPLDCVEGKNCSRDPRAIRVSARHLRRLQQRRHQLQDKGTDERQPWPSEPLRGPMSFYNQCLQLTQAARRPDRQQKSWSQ
A3A deaminase – human APOBEC3A DNA deaminase inhibition | P31941 | recombinant A3A, FAM/TAMRA ssDNA deamination fluorescence | inhibition, % at 20 µM | 330,000 compounds, 0.41% hits;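 active = at least 40% inhibition at 20 µM here, with at most 30% in a related deaminase screen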;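 also: plate controls were A3A with DMSO for no effect and wells lacking A3A enzyme for full effect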
Target sequence (P31941 whole entry, looked up): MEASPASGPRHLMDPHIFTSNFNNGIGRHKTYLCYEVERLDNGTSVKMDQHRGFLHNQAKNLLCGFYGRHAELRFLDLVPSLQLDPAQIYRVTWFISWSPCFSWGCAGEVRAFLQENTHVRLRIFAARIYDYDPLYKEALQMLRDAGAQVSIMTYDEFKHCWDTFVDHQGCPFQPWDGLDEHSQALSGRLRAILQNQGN
APOBEC3A confirm – confirmation of human APOBEC3A DNA deaminase inhibitors; shares compounds with A3A deaminase; recombinant A3A, ssDNA deaminase UDG fluorescence assay; inhibition, % at 20 µM; 1,400 compounds, 63% hits;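 active = inhibition reaching a set limit, 80% of the first screen's cutoff, at 20 µM in any replicate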;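 also: plate controls were DMSO wells with A3A for no effect and wells lacking A3A enzyme for full effect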
UDG ctr A3A – UDG inhibition in APOBEC3A counter-screen; shares compounds with A3A deaminase; inhibition, % at 20 µM; UDG counterscreen, FAM/TAMRA uracil oligo fluorescence; 1,000 tested, under 10 active; call rule not given here
* = called active by the depositor.

CCOC(=O)c1ccc2c(c1)N(C)C(=O)c1ccccc1S2 was read as Fh CTSL1 inh 5.4, APOBEC3G inh 12.8, NALP1 yeast inh 10.2, A3A deaminase 57.5*, APOBEC3A confirm 81.6* and UDG ctr A3A -2.5.
Cc1ccc2nc(-c3ccc(NC(=O)CSc4nnc(-c5cccc(Cl)c5)n4Cc4ccco4)cc3)sc2c1 was read as HGIII-sPLA2 inh -0.2.
Screening COC(=O)[C@]12C[C@H](CC(=O)NCc3cccs3)C(=O)N(Cc3ccco3)C1=C[C@H](C(C)(C)C)O[C@@H]2C returned HGIII-sPLA2 inh -8.8.
`CN(C(=O)COC(=O)CSc1cc(Cl)ccc1Cl)c1c(N)n(Cc2ccccc2)c(=O)[nH]c1=O` gave Fh CTSL1 inh -34.2, APOBEC3G inh 8.1, HGIII-sPLA2 inh 5.7, A3A deaminase 40.8* and APOBEC3A confirm -0.8.
Screening Cc1cccc2c(Cl)cc(=O)[nH]c12 returned APOBEC3G inh -4.4, NALP1 yeast inh 9.7, HGIII-sPLA2 inh 0.2 and A3A deaminase -1.0.
`Cc1cc([N+](=O)[O-])ccc1N` gave Fh CTSL1 inh -0.5, APOBEC3G inh -3.6, HGIII-sPLA2 inh 4.3 and A3A deaminase -1.0.
Screening Cn1c(CCC(=O)Nc2cc(S(C)(=O)=O)ccc2Cl)nc2cc(S(=O)(=O)N3CCOCC3)ccc21 returned Fh CTSL1 inh -1.4, APOBEC3G inh 26.1, HGIII-sPLA2 inh -1.3, A3A deaminase 73.8*, APOBEC3A confirm 76.2* and UDG ctr A3A 2.7.
For O=C(Cc1ccc2c(c1)OCO2)N1CCC(n2nc(-c3ccccc3)oc2=O)CC1 the results were HGIII-sPLA2 inh -2.2.
Cc1ccc(C(OCC(C)(C)C[N+](C)(C)C)c2ccccc2)cc1 (centres undefined) was read as Fh CTSL1 inh -0.2, APOBEC3G inh 25.8, NALP1 yeast inh 7.2, HGIII-sPLA2 inh 9.5, A3A deaminase 65.4*, APOBEC3A confirm 76.3* and UDG ctr A3A -0.5.
For Cc1cc(C)cc(OCC(=O)N2N=C(C(F)(F)F)CC2(O)C(C)(C)C)c1 (centres undefined) the results were Fh CTSL1 inh 3.1, APOBEC3G inh 18.7, NALP1 yeast inh 5.7, HGIII-sPLA2 inh -18.8, A3A deaminase 56.5*, APOBEC3A confirm 47.6* and UDG ctr A3A -1.4.
For Cc1ccccc1-c1cccc2c3c([nH]c12)[C@@H]1C[C@H]2[C@@H](CN1CC3)[C@H](C)ON2C the results were HGIII-sPLA2 inh 8.7.
For CN(C)C=NC(=O)c1cc(C(=O)c2ccc(F)cc2)c[nH]1 the results were Fh CTSL1 inh -0.3, APOBEC3G inh -3.7, NALP1 yeast inh 9.8, HGIII-sPLA2 inh 0.0 and A3A deaminase 0.6.
`COc1ccc2nc(NC(=O)c3ccc(-c4cccc([N+](=O)[O-])c4)o3)sc2c1` gave Fh CTSL1 inh 1.4, APOBEC3G inh 14.3, NALP1 yeast inh 29.0, A3A deaminase 52.5* and APOBEC3A confirm 32.1*.
For COc1ccc(CCC(=O)Nc2cc(Cl)ccc2N2CCN(C)CC2)cc1 the results were Fh CTSL1 inh -2.5, APOBEC3G inh -4.0, NALP1 yeast inh 17.7, HGIII-sPLA2 inh -0.3 and A3A deaminase 5.9.
`O=C1C2C(C(=O)N1/N=C/c1cc([N+](=O)[O-])c(O)cc1O)C1C=CC2C12CC2` (centres undefined) gave Fh CTSL1 inh 3.9, APOBEC3G inh 19.3, NALP1 yeast inh 10.6, HGIII-sPLA2 inh 2.6, A3A deaminase 77.8*, APOBEC3A confirm 74.5* and UDG ctr A3A -1.6.
For CCN(CC)S(=O)(=O)c1ccc2oc(Nc3ccc(OC)cc3)nc2c1 the results were Fh CTSL1 inh -7.2, APOBEC3G inh -9.4, NALP1 yeast inh -11.9, HGIII-sPLA2 inh -9.7 and A3A deaminase -2.9.
O=C1CN(C(=O)CSc2nc(-c3ccccc3)cs2)c2ccccc2N1 was read as Fh CTSL1 inh -2.3, APOBEC3G inh 2.4, NALP1 yeast inh 23.0, HGIII-sPLA2 inh 5.5 and A3A deaminase -0.4.
For COC(=O)C1CN(Cc2ccccc2)CCS(=O)(=O)N1Cc1ccc(C)cc1 (centres undefined) the results were HGIII-sPLA2 inh -3.4.
For Cc1ccc(N=Nc2[nH]c3ccccc3c2O)cc1 the results were Fh CTSL1 inh 4.0, APOBEC3G inh 22.0, NALP1 yeast inh 18.8, HGIII-sPLA2 inh 0.7, A3A deaminase 62.6*, APOBEC3A confirm 58.7* and UDG ctr A3A -1.2.
`Cc1cc(/C=C(/C#N)c2nc3ccccc3[nH]2)c(C)n1-c1cc(C(=O)O)cc(C(=O)O)c1` gave APOBEC3G inh 22.1, NALP1 yeast inh 6.9, HGIII-sPLA2 inh -6.3, A3A deaminase 48.9*, APOBEC3A confirm 41.1* and UDG ctr A3A -4.4.
For O=C(O)C(Cc1ccccc1)N1C(=O)c2ccccc2C1=O (centres undefined) the results were Fh CTSL1 inh -3.0, APOBEC3G inh -0.6, NALP1 yeast inh 0.8, HGIII-sPLA2 inh -1.4 and A3A deaminase 2.0.
Screening COc1cc(/C=N/N=C(/N)c2nonc2N)cc(Br)c1OCc1ccccc1C returned Fh CTSL1 inh 1.8, APOBEC3G inh -3.0, NALP1 yeast inh 8.9, HGIII-sPLA2 inh -3.4 and A3A deaminase -4.0.
COC(=O)[C@]12C[C@H](CC(=O)NCCc3ccccc3OC)C(=O)N(Cc3cccc4ccccc34)C1=C[C@H](C(C)(C)C)O[C@@H]2C was read as HGIII-sPLA2 inh -1.1.
`CCc1noc(C)c1C(=O)Nc1cc(S(=O)(=O)N2CCOCC2)ccc1N1CCN(CC)CC1` gave Fh CTSL1 inh -1.1, APOBEC3G inh 15.9, HGIII-sPLA2 inh 6.9, A3A deaminase 47.6*, APOBEC3A confirm 59.8* and UDG ctr A3A 0.1.
`Oc1ccccc1C=Nn1c(-c2ccccc2F)n[nH]c1=S` gave HGIII-sPLA2 inh 10.6.
Screening O=C(CC12CCC(CC1)C2)NCc1ccc2c(c1)OCO2 returned Fh CTSL1 inh -0.4, APOBEC3G inh -2.9, NALP1 yeast inh 1.2, HGIII-sPLA2 inh 2.1, A3A deaminase 44.4*, APOBEC3A confirm -3.7 and UDG ctr A3A -0.6.
`CN(C)c1ccc(O)c2c1CC1CC3[C@@H](N(C)C)C(=O)C(C(N)=O)C(=O)[C@]3(O)C(=O)C1C2=O` (some centres undefined) gave APOBEC3G inh 11.7, HGIII-sPLA2 inh -0.5, A3A deaminase 53.8*, APOBEC3A confirm 29.5* and UDG ctr A3A -1.5.
`CCN(Cc1cccs1)c1ncnc2ccc(-c3ccc4c(c3)OCO4)cc12` gave HGIII-sPLA2 inh -12.9.
For CCCN1CCC(N2CCN(c3cccc(C(F)(F)F)c3)CC2)CC1 the results were Fh CTSL1 inh -4.6, APOBEC3G inh 0.1, NALP1 yeast inh 3.9, HGIII-sPLA2 inh 2.2 and A3A deaminase 4.0.
Screening CN(C)c1ccc(O)c2c1CC1CC3C(N(C)C)C(=O)C(C(N)=O)=C(O)[C@@]3(O)C(=O)C1=C2O (some centres undefined) returned Fh CTSL1 inh 3.6, APOBEC3G inh -2.6, HGIII-sPLA2 inh 7.5, A3A deaminase 40.4*, APOBEC3A confirm -0.9 and UDG ctr A3A -2.7.
`COc1ccc(S[C@]2(C(=O)N3CCN(C(C)=O)CC3)CC(=O)N(C(=O)CCc3ccccc3)[C@@H]2c2ccc(OC)cc2)cc1` gave HGIII-sPLA2 inh -18.6.
